The structures appear in SMILES notation. Inconclusive results are not listed. A call without a number means that no potency is given here. Active and inactive are the calls of the source. Calls come from the whole dose curve; as a rule, active = well fitted cell-killing curve with a large enough effect; inconclusive = small, poorly fitted or top-dose-only effect, or effect the other way; inactive = no such curve, though single readings can be large or run the other way.
Potency is the fitted concentration of half-maximal effect.

The experiment can be described thus: Viability qHTS for spleen associated tyrosine kinase inhibitor (SYKi) naive MV4-11 cells (AID 1963823). Note: nearly all actives have a fitted effect of over 40% in size. Conditions: MV4-11 AML viability, CellTiter-Glo luminescence, 72 h; series mostly up to 45 µM. The method, boiled down: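 Compounds were dispensed acoustically onto plates, MV4-11 cells (SYKi-naive) added at 500 per well, and plates incubated 72 hr at 37 C. CellTiter-Glo was added and luminescence measured after 10 min.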
`COc1cc2c(cc1O)[C@H](c1ccc(O[C@@H]3O[C@H](CO)[C@@H](O)[C@H](O)[C@H]3O)c(OC)c1)[C@@H](CO)[C@](O)(CO)C2`: the Potency entry was “inactive”.

As to `COc1cc(C2OCC3C(c4ccc(OC5OC(CO)C(O)C(O)C5O)c(OC)c4)OCC23)ccc1O` (configuration not stated), the Potency entry was “inactive”. Consider `C=C1CC23CC1CCC2C12OC(=O)C(C)(C(O)C(O)C1O)C2C3C(=O)O` (configuration not stated), for which the Potency entry is “inactive”. Take `O=C(O)c1cn(C2CC2)c2cc(N3C[C@@H]4C[C@H]3CN4)c(F)cc2c1=O`: the Potency result is “inactive”. `O=C(O)c1cc(O[C@@H]2O[C@H](CO[C@@H]3OC[C@@H](O)[C@H](O)[C@H]3O)[C@@H](O)[C@H](O)[C@H]2O)c2ccccc2c1O`: the Potency entry is “inactive”.

Turning to `Nc1nc2c(cnn2CCCc2ccc(O)cc2)c2nc(-c3ccco3)nn12`, the Potency entry is “inactive”. For `Cc1ccc(NC(=O)N2CCN(c3nc(N)nc4sc(-c5cccnc5)nc34)CC2)cc1`, the Potency is 13 nM (active). Turning to `NS(=O)(=O)c1ccc(N=Nc2c(O)[nH]c3ccc(Br)cc23)cc1`, the Potency is 130 nM (active). `C=C1[C@H]2CC[C@]3(O)[C@@](CC[C@@H]4[C@](C)(C(=O)O)CCC[C@]43C)(C2)[C@H]1OC(=O)/C(C)=C\C`: the Potency entry is “inactive”.

Consider `COc1ccc(N2CCN(CCCNC(=O)Cn3c(=O)c4cccn4c4c(C)ccnc43)CC2)cc1`, for which the Potency result was “inactive”. For `COc1ccc(-c2c(C)c(C(=O)NN3CCCCC3)nn2-c2ccc(Cl)cc2Cl)cc1` the value was 16400 nM (active); for `COc1ccc(C(O[C@@H]2O[C@H](CO)[C@@H](O)[C@H](O)[C@H]2O)C(CO)Oc2ccc(/C=C/CO)cc2OC)cc1O` (some centres not stated), “inactive”.

The values are drawn from PubChem BioAssay (NCATS).
